# Assay results reported in PubChem BioAssay (NCI).
# Values joined by “and” are separate entries in the source; they are usually repeats but may differ in a detail not shown here. Equal entries are not always repeated. The panel holds about 79,000 compounds, 15% with a hit somewhere; the sample as a whole holds those more often. Unmarked numbers belong to inactive results. Active and inactive are the calls of the source. Rule as the data show it: active = growth inhibition above about 70%; inactive = the rest.
# Experiment: NCI Yeast Anticancer Drug Screen. Data for the sgs1 mgt1 strain (AID 161);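 also: 0% = growth of cultures given vehicle only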
# Details: S. cerevisiae sgs1 mgt1 strain, active compounds read high; at 50.0 µM unless noted
# Summary of the method: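 Yeast cells carrying a defined DNA-repair defect were exposed to test compounds. Growth inhibition was measured relative to vehicle-treated controls.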
row,Structure (SMILES),growth inhibition
1,O=C(C1=CCCCC1)c1ccc(-c2ccccc2)cc1,2.25%
2,COc1ccc(C=O)c(Cl)c1OC,0.95%
3,CS(=O)(=O)OCC1OC(n2ncc(=O)[nH]c2=O)C(O)C1O (stereo not given),-7.1%
4,Cc1ccc(C(C)C)c(Oc2cc(C)ccc2C(C)C)c1,-6.8%
5,CC(C)(C)C1CCC2c3c([nH]c4ccccc34)C3C(=O)N(c4cc(Br)cc(Br)c4)C(=O)C3C2C1 (stereo not given),7.75%
6,O=C(O)CCCn1nnc2c(=O)[nH][nH]c(=O)c21,4.4%
7,Cc1cc(NC(=O)C(=O)Cc2nc3ccccc3s2)ccc1Cl,21.9%
8,O=c1/c(=C/c2ccccc2[N+](=O)[O-])sc2nc3ccccc3n12,-25.9%
9,O=P(CSCCO)(c1ccccc1)c1ccccc1,-13.4%
10,COc1cccc(/C=C/c2cnc3ccccc3n2)c1OC,-10.2%
11,Cc1cccc(C(=O)NNC(=O)C(=O)NNC(=O)c2cccc(C)c2)c1,-3.1%
12,CN=Nc1c(O)[nH]c2ccc(C)cc12,-8.3%
13,CCOC(=O)c1cn[nH]c1C,-2.2%
14,[N-]=[N+]=Nc1c2c(nc3ccccc13)CCCC2,-21.4%
15,NC(=O)c1ccc(-c2csc(=S)[nH]2)s1,-15.5%
16,Nn1nnc2ccccc21,16.3%
17,Cn1c2ccccc2c(=O)c2[nH]c3ccccc3c21,84.2% (active)
18,CCCCCCCCCCCCCCCCCC(=O)N1CCN(C(=O)CCCCCCCCCCCCCCCCC)C1,-4.3%
19,CN1C(=O)n2c(nc3ccccc32)C(Cl)(Cl)C1=O,3.25%
20,CCOC(=O)c1c(C)cc(=O)oc1C,-4.65% and -3.25%

row,Structure (SMILES),growth inhibition
1,CC(=O)COC(=O)c1ccccc1,28.7%
2,Cc1cc2ccccc2c(N=Cc2cc(Br)cc(Br)c2O)c1C#N,96.8% (active)
3,CC1CCCC(CC(=O)O)(CC(=O)O)C1 (stereo not given),-5.1%
4,c1ccc2c(c1)C(=NCCCN1CCCCCCC1)c1cccn1-2,29.1%
5,[CH3][Sn]([CH3])([S]P(=S)(c1ccccc1)c1ccccc1)[S]P(=S)(c1ccccc1)c1ccccc1,18.7%
6,Cc1ccc(Nc2nc(N)nc3c2ncn3C2OC(CO)C(O)C2O)cc1 (stereo not given),7.85%
7,CCOc1ccc(N=Nc2c(O)n(-c3ccc(Cl)cc3)c(=S)n(-c3ccccc3)c2=O)cc1,7.85%
8,Oc1cccnc1Cl,17.4%
9,CCCNCCC,14.5%
10,COC(=O)CC1(C(=O)OC)NC(=O)c2cc(OC)c(Cl)cc2N1 (stereo not given),-7.1%
11,COc1cc(OC)c(-c2cc(=O)c3c(OC)c(OC)c(OC)c(OC)c3o2)cc1OC,-2.8%
12,OC1(c2cccnc2)c2ccccc2Oc2ccccc21,0.7%
13,CCCCCP(=O)(O)O.[Cu+2],-9.9%
14,N#CCNC(=O)Cc1ccccc1,-10.2%
15,CC1=C(C(=O)CC(=O)C(=O)Nc2ccc(Cl)cc2C)Sc2ccccc2N1,-26.6%
16,CC(C)(C)OC(=O)NCC(=O)OC/C=C/c1ccccc1,6.65%
17,COC(=O)/C=C/c1cccnc1,-36.1%
18,O=C1C=CC(=O)N1c1ccnc(N2C(=O)C=CC2=O)c1,6.1%
19,CCCCCCCCCCCC,13.6%
20,CC1=CC(=O)[C@@H](O)[C@@]2(C)C1C[C@H]1OC(=O)[C@H](C/C=C(/C)C(C)C)[C@H]3C(C)C(O)C4(O)OC[C@@]31C42 (stereo not given in full),72% (active)

# Experiment: NCI Yeast Anticancer Drug Screen. Data for the cln2 rad14 strain (AID 165);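 also: 0% = growth equal to vehicle treated cultures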
# Details: S. cerevisiae cln2 rad14 strain, active compounds read high; at 50.0 µM unless noted
# Summary of the method: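 Relative to vehicle controls, growth inhibition of compound-treated cln2 rad14 yeast was recorded.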
row,Structure (SMILES),growth inhibition
1,O=C(C1=CCCCC1)c1ccc(-c2ccccc2)cc1,-14.6%
2,COc1ccc(C=O)c(Cl)c1OC,6.55%
3,CS(=O)(=O)OCC1OC(n2ncc(=O)[nH]c2=O)C(O)C1O (stereo not given),-2.45%
4,Cc1ccc(C(C)C)c(Oc2cc(C)ccc2C(C)C)c1,-37.8%
5,CC(C)(C)C1CCC2c3c([nH]c4ccccc34)C3C(=O)N(c4cc(Br)cc(Br)c4)C(=O)C3C2C1 (stereo not given),18.9%
6,O=C(O)CCCn1nnc2c(=O)[nH][nH]c(=O)c21,-7.75%
7,Cc1cc(NC(=O)C(=O)Cc2nc3ccccc3s2)ccc1Cl,43.9%
8,O=c1/c(=C/c2ccccc2[N+](=O)[O-])sc2nc3ccccc3n12,-12.7%
9,O=P(CSCCO)(c1ccccc1)c1ccccc1,-6.3%
10,COc1cccc(/C=C/c2cnc3ccccc3n2)c1OC,10.7%
11,Cc1cccc(C(=O)NNC(=O)C(=O)NNC(=O)c2cccc(C)c2)c1,-0.05%
12,CN=Nc1c(O)[nH]c2ccc(C)cc12,-43.1%
13,CCOC(=O)c1cn[nH]c1C,-21.4%
14,[N-]=[N+]=Nc1c2c(nc3ccccc13)CCCC2,-51.1%
15,NC(=O)c1ccc(-c2csc(=S)[nH]2)s1,-13.1%
16,Nn1nnc2ccccc21,33%
17,Cn1c2ccccc2c(=O)c2[nH]c3ccccc3c21,63.5%
18,CCCCCCCCCCCCCCCCCC(=O)N1CCN(C(=O)CCCCCCCCCCCCCCCCC)C1,-19.2%
19,CN1C(=O)n2c(nc3ccccc32)C(Cl)(Cl)C1=O,20.4%
20,CCOC(=O)c1c(C)cc(=O)oc1C,-31.3% and -11.1%

row,Structure (SMILES),growth inhibition
1,CC(=O)COC(=O)c1ccccc1,0%
2,Cc1cc2ccccc2c(N=Cc2cc(Br)cc(Br)c2O)c1C#N,60.2%
3,CC1CCCC(CC(=O)O)(CC(=O)O)C1 (stereo not given),-29.3%
4,c1ccc2c(c1)C(=NCCCN1CCCCCCC1)c1cccn1-2,-2.7%
5,[CH3][Sn]([CH3])([S]P(=S)(c1ccccc1)c1ccccc1)[S]P(=S)(c1ccccc1)c1ccccc1,-15.8%
6,Cc1ccc(Nc2nc(N)nc3c2ncn3C2OC(CO)C(O)C2O)cc1 (stereo not given),-3.75%
7,CCOc1ccc(N=Nc2c(O)n(-c3ccc(Cl)cc3)c(=S)n(-c3ccccc3)c2=O)cc1,-0.15%
8,Oc1cccnc1Cl,9.2%
9,CCCNCCC,-12.4%
10,COC(=O)CC1(C(=O)OC)NC(=O)c2cc(OC)c(Cl)cc2N1 (stereo not given),13.6%
11,COc1cc(OC)c(-c2cc(=O)c3c(OC)c(OC)c(OC)c(OC)c3o2)cc1OC,-44%
12,OC1(c2cccnc2)c2ccccc2Oc2ccccc21,-28.1%
13,CCCCCP(=O)(O)O.[Cu+2],-40%
14,N#CCNC(=O)Cc1ccccc1,-12.4%
15,CC1=C(C(=O)CC(=O)C(=O)Nc2ccc(Cl)cc2C)Sc2ccccc2N1,9.35%
16,CC(C)(C)OC(=O)NCC(=O)OC/C=C/c1ccccc1,-8.15%
17,COC(=O)/C=C/c1cccnc1,-22.7%
18,O=C1C=CC(=O)N1c1ccnc(N2C(=O)C=CC2=O)c1,-7.05%
19,CCCCCCCCCCCC,-25.9%
20,CC1=CC(=O)[C@@H](O)[C@@]2(C)C1C[C@H]1OC(=O)[C@H](C/C=C(/C)C(C)C)[C@H]3C(C)C(O)C4(O)OC[C@@]31C42 (stereo not given in full),81.7% (active)
